Here are results for 111 compounds from PubChem BioAssay AID488969 (Vanderbilt High Throughput Screening Facility, 2010).

Over roughly 110,000 compounds, “z-score” has its median near -0.1; the highest 2% begin near 2. This is one part of a sample in which the highest values are shown more often than they occur. Active and inactive are the calls of the source.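 How the source made its calls: active means z-score in the third read window above 3 or below -3; inactive means the rest.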

The target in the test is Metabotropic glutamate receptor 8 (Rattus norvegicus) (UniProt P70579). The experiment in a line: mGluR8 Gi/Go-coupled signaling modulation – cell-based, rat, thallium flux, HTS, primary screen (AID 488969). The settings on record: HEK293 rat mGluR8, GIRK (G protein-gated inwardly rectifying potassium channel) thallium flux, FluoZin2; at 10 µM; stronger effect = higher value; submaximal glutamate (EC20) added with thallium.
Chain of Metabotropic glutamate receptor 8 (Rattus norvegicus) (P70579 whole entry, looked up): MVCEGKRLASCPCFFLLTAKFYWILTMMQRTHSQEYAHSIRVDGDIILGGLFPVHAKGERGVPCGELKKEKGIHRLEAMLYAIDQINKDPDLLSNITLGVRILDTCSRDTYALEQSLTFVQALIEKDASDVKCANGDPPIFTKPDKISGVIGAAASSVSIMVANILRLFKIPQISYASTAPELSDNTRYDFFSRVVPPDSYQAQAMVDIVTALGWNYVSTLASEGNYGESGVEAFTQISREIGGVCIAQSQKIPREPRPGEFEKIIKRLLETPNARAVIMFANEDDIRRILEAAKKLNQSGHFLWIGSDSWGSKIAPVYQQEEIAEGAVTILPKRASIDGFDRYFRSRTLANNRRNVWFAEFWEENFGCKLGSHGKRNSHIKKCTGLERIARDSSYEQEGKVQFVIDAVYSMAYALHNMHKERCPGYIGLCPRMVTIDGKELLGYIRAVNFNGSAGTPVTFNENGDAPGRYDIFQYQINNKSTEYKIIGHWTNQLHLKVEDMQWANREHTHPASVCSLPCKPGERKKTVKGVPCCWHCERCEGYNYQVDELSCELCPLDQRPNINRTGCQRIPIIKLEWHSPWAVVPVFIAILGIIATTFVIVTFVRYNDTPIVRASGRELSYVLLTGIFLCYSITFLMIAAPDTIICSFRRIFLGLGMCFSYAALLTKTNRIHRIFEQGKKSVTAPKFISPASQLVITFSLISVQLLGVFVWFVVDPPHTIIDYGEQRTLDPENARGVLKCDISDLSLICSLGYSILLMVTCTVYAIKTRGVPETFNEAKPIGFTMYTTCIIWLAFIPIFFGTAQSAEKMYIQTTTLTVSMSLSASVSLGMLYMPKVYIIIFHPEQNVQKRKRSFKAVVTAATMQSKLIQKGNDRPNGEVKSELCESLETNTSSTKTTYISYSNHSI
`CCCCCCc1cc2cc(C(N)=O)c(=N)oc2cc1O` returned a z-score of -1.44.
Next, `S=C(N/N=C1\C2CN3CCN(C2)CC1(c1ccccc1)C3)Nc1ccccc1`: 0.425; `O=C(N/N=C/C=C/c1ccccc1)c1cccc(Br)c1`: 0.831.
Next, `COc1ccc(C(C(=O)NC2CCCCC2)N(CC2CCCO2)C(=O)C2COc3ccccc3O2)cc1OC` (stereo unspecified): -0.167.
For `COc1ccc(CNC(=O)C(NC(C)=O)C(=O)Nc2ccc(OC)cc2)cc1` (stereo unspecified), the z-score was -0.149.
The figure for `Cc1cc(/C=C(\C#N)C(=O)NC2CC2)c(C)[nH]1` is 0.155; for `COc1ccc(OC)c(NC(=O)Cn2c(CCC(=O)O)ccc2-c2cccs2)c1` it is -0.116; for `CCn1c(=NC(=O)c2ccc(N3C(=O)CCC3=O)cc2)sc2c(OC)ccc(OC)c21` it is -0.536.
The figure for `Cc1ccc(-c2nnn(CC(=O)NCc3ccccc3)n2)c(-n2cnnn2)c1` is -0.255; for `CCOC(=O)c1c(C)n(C)c2ccc(O)c(CN3CCN(C)CC3)c12` it is 0.0797.
The compound `Fc1cccc2sc(Nc3nc4c(F)cccc4s3)nc12` yielded a z-score of 2.09.
Next, `O=C(N/N=C/c1cnc2ccccc2n1)c1cccc(F)c1`: 0.223.
The figure for `Cc1ccc(C(=O)c2oc3ccccc3c2NC(=O)c2cc(-c3ccccc3O)n[nH]2)cc1` is 0.291.
`Cn1c(NC(=O)Cc2ccc(F)cc2)cc(=O)n(C)c1=O` yielded a z-score of 2.79.
The figure for `COc1cc2c(cc1NC(=O)Nc1ccc(C)cc1)oc1ccccc12` is -0.398; for `Cc1sc(-n2c(C)cc(/C=C3\SC(=S)NC3=O)c2C)c(C#N)c1C` it is 2.26; for `CC1CCc2c(sc(N)c2C(=O)OC(C)C)C1` (stereo unspecified) it is 0.201.
The figure for `COc1cc(/C=N/OCC(=O)Nc2ccc(OC(F)F)cc2)ccc1OCc1ccccc1` is -0.0267.
Next, `CCCC(=O)N1CC(=O)Nc2ccc(F)cc2C1c1ccccc1` (stereo unspecified): -0.534; `Cc1sc(NC(=O)c2ccco2)c(CN2CCN(c3ccccc3)CC2)c1C`: -0.213.
In turn, `CC(OC(=O)CCCN1C(=O)c2ccccc2C1=O)C(=O)Nc1ncc(Cl)cc1Cl` (stereo unspecified) registered a z-score of 2.08.
Turning to `CC(NC(=O)c1ccc(-c2cc(C(F)(F)F)ccc2Cl)o1)c1ccccc1` (stereo unspecified), the z-score is -0.132.
For `O=C1C(Cl)=C(N2CCOCC2)C(=O)N1c1cccc(Cl)c1`, the z-score was 13.9 (active).
The figure for `Cc1ccc(OCCCN(C)C)c(Br)c1` is 1.17.
The figure for `COc1ccc(/C=C/C(=O)c2cc(Br)ccc(=O)c2O)cc1` is 3.14 (active).
In turn, `S=C(Nc1ccccc1)Nc1ccc(OCc2ccc(Cl)cc2Cl)cc1` had a z-score of -0.223.
Next, `Cc1nnc(SCc2ccc(F)cc2Cl)s1`: -0.295; `O=C(c1ccccc1)c1ccc(OCC(O)CN2CCCCC2)cc1` (stereo unspecified): 2.13; `COC(=O)c1ccc(N2CCN(S(=O)(=O)c3ccccc3)CC2)c([N+](=O)[O-])c1`: -0.111.
The figure for `CCc1cccc(CC)c1NC(=O)CSc1nnc(C(C)C)n1CC` is 0.342.
The figure for `CC1(C)C(C#N)=C(N)OC2=C1C(=O)CCC2` is 0.297.
For `CCC(C)c1ccccc1NC(=O)COC(=O)c1ccc2c(c1)S(=O)(=O)c1ccccc1C2=O` (stereo unspecified), the z-score was found to be 2.17.
The figure for `O=C(NC(=S)Nc1ccc2c(c1)OCCO2)c1cccc(Br)c1` is 0.945.
Next, `Cc1ccc(NC(=O)c2ccc3nc[nH]c3c2)cc1C`: 0.551; `S=c1[nH]nc(-c2ccco2)n1/N=C/c1ccc(Cl)c(Cl)c1`: 1.59; `COC(=O)c1ccc(N2C(=O)CC(SCCN)C2=O)cc1` (stereo unspecified): -0.299.
Next, `CCc1ccc(NC(=O)CSc2nc3ccccc3c(=O)n2CCCC(=O)N2CCCC2)cc1`: -0.305; `COc1ccc(OC)c(C2C(C(=O)O)c3ccccc3C(=O)N2C)c1` (stereo unspecified): 0.356; `COc1ccc(N(C(=O)c2cnsn2)C(C(=O)NC2CCCCC2)c2ccncc2)cc1` (stereo unspecified): 0.0313.
In the case of `CCc1cccc(NC(=O)COc2ccccc2)c1`, the z-score is 0.78.
Next, `CCCN(CCC)c1nc2ccccc2nc1C(C#N)C(=O)OC(C)COC` (stereo unspecified): -3.86 (active); `FC(F)(F)c1cnc2c(c1)Nc1ccccc1S2`: 0.635.
Next, `O=C(c1ccccc1)C(Sc1ncn[nH]1)c1ccccc1` (stereo unspecified): -0.672; `Nc1nc(-c2cccnc2)nn1C(=O)COc1ccccc1`: -0.135; `CC(C)NC(=S)NN(c1ccccc1)c1ccccc1`: 2.38.
Next, `Cc1cc(-c2ccc(F)cc2)nc2cc(C(N)=O)nn12`: 0.242; `COc1cc(O)oc1C=Nc1ccc(Cl)cc1`: -0.289; `CCn1cc(CNC(=O)/C=C/c2ccc([N+](=O)[O-])cc2)c(C)n1`: -0.204.
In the case of `CCNc1nnc(-c2ccc(C)cc2)o1`, the z-score turned out to be 2.74.
Next, `CCCC(=O)Nc1cc(-c2nnc(OC)c3ccccc23)ccc1N1CCOCC1`: -0.445; `O=C(CSc1ncn[nH]1)Nc1ccc([N+](=O)[O-])cc1Br`: -0.12; `Cc1ccsc1C(=O)NNC(=O)Nc1ccc(Cl)c(Cl)c1`: -0.13.
Consider `Cc1cccc(NC(=S)NC(=O)c2cc(-c3ccccc3)nc3ccccc23)c1`, for which the z-score is 5.14 (active).
The figure for `CCN(CC)C(=S)NC(=O)c1ccc(Cl)cc1Cl` is 2.95.
Next, `Cc1ccc(NC(=S)N/C(=N/S(=O)(=O)c2ccccc2)c2ccccc2)cc1`: 1.36; `CCC(=O)NCc1cc(-c2nn(C)c(=O)c3ccccc23)ccc1C`: -0.415; `O=C(CSc1ncnc2c1cnn2CCc1ccccc1)Nc1cccc(C(F)(F)F)c1`: -0.203.
The figure for `Cc1cc(O)c(C(C[N+](=O)[O-])c2ccc(Cl)cc2)c(=O)o1` (stereo unspecified) is 0.103; for `CCOC(=O)c1nnn(CC(=O)N2N=C(c3cc(C)ccc3C)CC2c2ccc(OC)cc2)c1C(=O)OCC` (stereo unspecified) it is -0.378.
With `CCC(Sc1ncnc2sc(C)c(C)c12)C(=O)OC` (stereo unspecified), the z-score was determined as -0.469.
Next, `CCOc1cccc(C(=O)Nc2cccc(-c3nnc(-c4ccc(C)cc4)o3)c2)c1`: 0.689; `CC(=O)Nc1ccc(N2CCCCC2)c(C(=O)Nc2cccc(C)c2)c1`: -0.0504; `COc1ccc(/C=N/NC(=O)c2ccccc2O)cc1CSc1ccccn1`: 0.779.
Next, `Cc1cc(-c2n[nH]c(=S)n2/N=C/c2ccc(Br)s2)n[nH]1`: 4.55 (active).
The figure for `Cc1ccc(S(=O)(=O)CC(=O)Nc2ccc(S(=O)(=O)Nc3onc(C)c3C)cc2)cc1` is 2.41.
As to `Cc1c(Cl)cccc1NC(=S)N1CCN(Cc2ccc3c(c2)OCO3)CC1`, the z-score is 0.334.
Next, `CS(=O)(=O)N1Cc2ccccc2CC1C(=O)OCC(=O)Nc1ccc2ccccc2c1` (stereo unspecified): 0.0644; `CC(Cc1ccccc1)NC(=O)c1ccc([N+](=O)[O-])cc1` (stereo unspecified): -0.0984.
For `CC1CCN(c2ccccc2NC(=S)NC(=O)c2ccc(-c3cccc([N+](=O)[O-])c3)o2)CC1`, the z-score was 0.191.
The figure for `COc1ccc(CNC(=O)C2CCN(c3nccs3)CC2)cc1` is -0.318; for `CCOC(=O)CSc1cc(CS(=O)(=O)c2ccccc2)nc(-c2ccccc2)n1` it is -0.223.
Next, `CCOc1ccc(Cl)cc1CNCCNCCO`: 0.172.
For the compound `O=C(/C=C/c1ccccn1)c1ccc(Br)cc1O`, the z-score was -0.442.
Next, `CCCC(=O)Nc1ccc(C(=O)N/N=C2\CC(=O)CC(C)(C)C2)cc1`: -0.113; `CCOC(=O)C(C)Sc1nnc(Cc2cc(=O)[nH]c(=O)[nH]2)n1-c1ccc(OCC)cc1` (stereo unspecified): 0.465.
The figure for `Cc1oc(-c2ccccc2)nc1CC(=O)O` is -0.979; for `CCOC(=O)c1ccc2ncc(C(=O)OCC)c(NCCN(C)C)c2c1` it is -0.571.
The figure for `COc1cc(C2NC(=O)NC(C)=C2C(=O)NCc2ccccc2)c(Cl)cc1O` (stereo unspecified) is 0.0361; for `Cc1cccc(NC(=S)NC(=O)CCc2ccccc2)c1` it is 2.74.
Regarding `CCc1nc(NCCCCCO)c2nnn(Cc3ccccc3F)c2n1`, the z-score is -0.538.
The figure for `Cc1cccc(C(=O)NNC(=O)C(=O)NC(C)(C)C)c1` is 2.45.
Next, `Cc1nnc(SCC(=O)N2c3ccccc3C(C)(c3ccc(Cl)cc3)CC2(C)C)s1` (stereo unspecified): 0.227; `COC(=O)Cc1c(C)nc2nc(-c3ccc(OC)cc3)[nH]n2c1=O`: -0.0668; `O=C(O)CN1C(=O)C2(OCCCO2)c2ccccc21`: 0.0511.
For the compound `CC1CCc2nc(NC(=O)CN3CCOCC3)sc2C1` (stereo unspecified), the z-score was -0.313.
Next, `Cc1cc(Cl)c(S(=O)(=O)N2CCCCCC2)cc1OCC(N)=O`: 1.66; `Cc1cc(C)c2c(N=NN3CCCCC3)[nH]nc2n1`: -0.0999.
Next, `Cc1ccccc1OCC(=O)O/N=C(\N)Cc1cccs1`: 3.93 (active); `C/C(CCC12CC3CC(CC(C3)C1)C2)=N\NC(N)=S`: -0.636; `c1ccc2c(NC3CCCC3)nnc(NC3CCCC3)c2c1`: 3.18 (active).
Turning to `COc1ccc(-c2cc(C(F)(F)F)c3c(n2)sc2c(O)cc(=O)[nH]c23)c(OC)c1`, the z-score is 5.32 (active).
Next, `Cc1onc(-c2ccccc2Cl)c1C(=O)NCc1ccccc1`: 0.341.
Next, `CCN1CCN(C(c2ccc(OC)cc2)C(O)C(=O)c2c[nH]c3ccccc23)CC1` (stereo unspecified): 0.0792.
The figure for `COc1cc(C(=O)N(Cc2ccco2)Cc2cc3ccccc3[nH]c2=O)cc(OC)c1OC` is -0.671.
On to `CCN(CC)c1ccc(C(=O)N/N=C(\C)c2ccc(OC)c(OC)c2)cc1`, for which the z-score amounted to 0.585.
Next, `CN(C)c1ccc(P(=O)(Nc2ccc([N+](=O)[O-])cc2)N2CCOCC2)c(NC(=O)c2cccs2)c1` (stereo unspecified): -0.185; `N#CCSc1nnc2ccc3ccccc3n12`: -0.272; `CCCC(=O)Nc1sc2c(c1C(=O)OC)C(C(=O)OC)CC2` (stereo unspecified): -0.0731.
`CS(=O)(=O)c1ccc(Cl)c(NC(=O)c2cccc(Br)c2)c1` yielded a z-score of -0.236.
With `CCC(CC)c1nnc(NC(=O)C2COc3ccccc3O2)s1` (stereo unspecified), the z-score was 3.82 (active).
Next, `Cc1cc(Cl)ccc1OCC(=O)NC(=S)Nc1ccccc1N1CCOCC1`: 0.195; `O=C1CCSc2ccc(Cl)cc2N1Cc1ccc(Cl)cc1`: -0.366; `Cc1ccc2c(c1)N(Cc1ccncc1)C(=O)C(C)O2` (stereo unspecified): 0.33.
The figure for `CCCCNC(=O)CSc1nc2ccccc2c(=O)n1Cc1ccc2c(c1)OCO2` is 0.908; for `COCCN=C1Sc2nc3c(C)cccc3cc2CN1Cc1ccco1` it is 0.0241; for `Cc1ccc2c(c1)C(=O)CCN2` it is 0.498.
The figure for `Cc1cccc(NC(=O)CSc2nsc(SCC(=O)Nc3cccc(C)c3)c2C#N)c1` is -0.0761; for `CCn1ncc(Cl)c1C(=O)Nc1cc(Cl)ccc1Cl` it is 0.0474.
In turn, `O=C(O)CCCn1nc(C(F)(F)F)c2c1CCCCC2` yielded a z-score of -0.241.
Next, `CCOC(=O)c1cc2nc(-c3ccco3)cc(C(F)(F)F)n2n1`: -1.72; `O=S(=O)(Nc1cc(Sc2cccc3cccnc23)c(O)c2ccccc12)c1ccc(F)cc1`: 5.2 (active).
